Hits are enriched below; roughly 2.3% of the tested compounds scored in any of these assays.
Jurkat NFkB inh: lowers PMA/ionomycin-induced NF-kB signal in Jurkat cells. inhibition, % at 4 µM. AID 435003. 330,000 tested, 0.53% active. PMA/ionomycin-induced NF-kB luciferase reporter, luminescence; in the data active means inhibition above about 50%
Gli-Sufu block: antagonists of Gli-Sufu signaling. Sufu-KO-LIGHT fibroblasts, Gli luciferase reporter luminescence. inhibition, % at 5 µM. 340,000 tested, 0.74% active. AID 588413;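 active means inhibition above about 55%, limit read from the data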
MITF TRPM1 inh: MITF TRPM1 promoter inhibition in SK-MEL-5 cells | SK-MEL-5 TRPM1 promoter luciferase, 24 h | inhibition, % at 12.5 µM | 330,000 tested, 0.83% active;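 active means mean inhibition across replicates of 60% or more, whatever share of single replicates reaches that level; inconclusive means some that reach 60%, reason not given; inactive means mean inhibition across replicates below 60%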
697 NFkB inh: inhibitors of the PMA/ionomycin-induced NF-kB reporter in 697 B cells; 697 B-cell NF-kB luciferase reporter, 16 h; inhibition, % at 4 µM; 330,000 tested, 0.33% active; in the data active means inhibition above about 35%
Shn3 inh set2: inhibitors of Schnurri-3 3'UTR reporter in osteoblasts; Clone20 osteoblast Shn3 3'UTR firefly luciferase, 24 h; inhibition, % at 12.5 µM; 360,000 tested, 0.52% active;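 active means mean inhibition of at least 75% with every replicate also reaching 75%; inconclusive means mean inhibition at least 75% but some replicate below; inactive means mean inhibition below 75%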
LMP1 NFkB inh: reduces LMP1-driven NF-kappaB luciferase signal. LMP1-induced NF-kappaB luciferase reporter cells, luminescence. inhibition, % at 12.5 µM. 350,000 tested, 0.69% active; in the data active means inhibition above about 41%; inconclusive means no clear call, values can overlap the other calls
Jurkat NFkB conf: lowers PMA/ionomycin-induced NF-kB signal in Jurkat cells. shares compounds with Jurkat NFkB inh. inhibition, % at 4 µM. 2,700 tested, 27% active. Jurkat NF-kB luciferase, 16 h;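 active means inhibition reaching about 45% at 4 µM in either replicate, limit read from the data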
697 NFkB conf: lowers PMA/ionomycin-induced NF-kB signal in 697 B cells; shares compounds with 697 NFkB inh; 2,000 tested, 35% active; inhibition, % at 4 µM; 697 B-cell NF-kB luciferase, 16 h; AID 449746; in the data active means inhibition mostly above about 28%, no sharp cut-off; inactive means mostly below about 22%
Each line names hits and unclear results; the compound was inactive in the other large screens (follow-up assays come after a bar, where shown).

CCn1c(C)cc(C(=O)COC(=O)c2ccccc2[N+](=O)[O-])c1C	Jurkat NFkB inh 59, Gli-Sufu block 87, MITF TRPM1 inh 97, 697 NFkB inh 41, Shn3 inh set2 94, LMP1 NFkB inh 87 | Jurkat NFkB conf 94 | 697 NFkB conf 47
COC(=O)c1c(NC(=O)Cc2ccccc2)sc2c1CCN(C(C)C)C2	none (no result: MITF TRPM1 inh)
CC(Oc1cc2oc(=O)cc(-c3ccccc3)c2cc1Cl)C(=O)NCC1CCC(C(=O)O)CC1 (stereo not drawn)	none
C=CCn1c2ccccc2c(=O)c2cc(C#CC3(O)CCCCC3)ccc21	none | Jurkat NFkB conf inactive
Cc1cc(NC(=O)COC(=O)c2c(Cl)cccc2Cl)no1	none | 697 NFkB conf inactive
COCCOC(=O)c1[nH]c2c(c1C)C(=O)CC(c1cccs1)C2 (stereo not drawn)	none (no result: Jurkat NFkB inh, 697 NFkB inh)
Cc1cc(=O)[nH]c(N/N=C/c2c(C)nn(-c3ccccc3)c2Cl)n1	none
O=c1oc2ccccc2cc1-c1nc2c(s1)CCCC2	none | Jurkat NFkB conf inactive | 697 NFkB conf inactive
Cc1ccc2nc(NC(=O)CCCC(=O)O)sc2c1	Jurkat NFkB inh 55, MITF TRPM1 inh 79, 697 NFkB inh 71 | Jurkat NFkB conf 69 | 697 NFkB conf 76
CCCC(=O)Nc1ccc(-c2nc3cc(C)c(C)cc3o2)cc1	none | Jurkat NFkB conf inactive | 697 NFkB conf inactive
Cc1ccc2[nH]c3c(c2c1)CCCC3NC(=O)CCl (stereo not drawn)	Jurkat NFkB inh 97, LMP1 NFkB inh 87 | Jurkat NFkB conf 95 | 697 NFkB conf inactive
CCCCCOC(=O)c1[nH]c2c(c1C)C(=O)CC(c1ccco1)C2 (stereo not drawn)	Jurkat NFkB inh 67, Gli-Sufu block 69, Shn3 inh set2 92 | Jurkat NFkB conf 49 | 697 NFkB conf inactive
Cc1ccccc1-c1nc2cc(NC(=O)C3CC3)ccc2o1	none | Jurkat NFkB conf inactive | 697 NFkB conf inactive
O=c1c2c3c(sc2nc2n1N=C(c1cccs1)CS2)CCCC3	none | Jurkat NFkB conf inactive | 697 NFkB conf inactive
Nc1c(-c2ccc(Cl)cc2)cnc2c(-c3ccccc3)cnn12	none | Jurkat NFkB conf inactive | 697 NFkB conf inactive
C=CCNC(=O)c1c(O)c2cccc3c2n(c1=O)CCC3	none
CN=c1scc(C)n1/N=C/c1ccc(O)cc1O	none | Jurkat NFkB conf inactive | 697 NFkB conf inactive
CCOC(=O)c1sc(NC(=O)c2sccc2C)cc1C	none | Jurkat NFkB conf inactive | 697 NFkB conf inactive
CCN1CCN(c2ccc(S(=O)(=O)N3CCOCC3)cc2NC(=O)c2cccc([N+](=O)[O-])c2)CC1	none
COc1cccc2c1C(CO)N1C(C#N)C3CC(C(=O)O)C(C1C2)N3C (stereo not drawn)	Jurkat NFkB inh 97, MITF TRPM1 inh 67, 697 NFkB inh 104, LMP1 NFkB inh 89 | Jurkat NFkB conf 96 | 697 NFkB conf 102
COc1ccc(S(=O)(=O)NCC(c2cccnc2)N2CCN(C)CC2)cc1OC (stereo not drawn)	none
Cc1ccc(-c2cc(-c3ccc(C)cc3O)[nH]n2)cc1	none | Jurkat NFkB conf inactive | 697 NFkB conf inactive
COc1ccc(-c2cc(-c3ccccc3O)[nH]n2)cc1	none | Jurkat NFkB conf inactive | 697 NFkB conf inactive
Nc1nc(Nc2ccc(Cl)cc2)nc2ccccc12	none | Jurkat NFkB conf inactive | 697 NFkB conf inactive
COc1cccc2c1OCC(C(=O)O)C2 (stereo not drawn)	none
Cc1nn(-c2ccccc2)c(Cl)c1/C=N/Nc1nc2ccccc2[nH]1	none | Jurkat NFkB conf inactive | 697 NFkB conf inactive
COC(=O)c1cn[nH]c1NC(=S)Nc1ccc(C)cc1Cl	none | Jurkat NFkB conf inactive | 697 NFkB conf inactive
O=C(COC(=O)/C=C/c1cccc(C(F)(F)F)c1)NC1CCS(=O)(=O)C1 (stereo not drawn)	none
CCOc1ccccc1/C=C(\C#N)C(=O)Nc1cccc(C(=O)O)c1	none
Cc1cc(C)n2nc(C(=O)OCC(=O)NC(=O)c3ccccc3)nc2n1	none
O=C(COC(=O)/C=C/c1ccccc1[N+](=O)[O-])Nc1ccc2[nH]c(=O)[nH]c2c1	none
CC(=O)Nc1ccccc1OCC(=O)c1cc(C)n(Cc2cccs2)c1C	Jurkat NFkB inh 56, Gli-Sufu block 79, 697 NFkB inh 96 | Jurkat NFkB conf 58 | 697 NFkB conf 65
CC(C)Cn1c(N)c(C(=O)CSc2ccc3c(c2)OCCO3)c(=O)n(C)c1=O	Jurkat NFkB inh 54, Gli-Sufu block 64, 697 NFkB inh 39, Shn3 inh set2 86 | Jurkat NFkB conf inactive | 697 NFkB conf inactive
